Experiment [1] can be described thus: HepG2 liver cancer cell viability effects, profiling panel, resazurin fluorescence, 24 h, PK04 Diversity Set (AID 1172). Further: test concentration not given here. To be noted: higher = more signal. Background: The colour change of resazurin is a common sign of viable cells or microbes.
The nature of experiment [2]: basal S. cerevisiae growth modulation, no modifier, primary screen, OD600, strain BY4716, 24 h, basal condition (AID 1173). To be noted: OD600, 24 h, higher = more signal, called active from +8 up or from −8 down.
Experiment [3] is described as follows: MM1S myeloma cell viability, profiling panel, resazurin fluorescence, basal, 24 h, PK04 Diversity Set (AID 1174).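 Further: MM1S multiple myeloma cell line; test concentration not given here.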 To be noted: higher = more signal, called active from +8 up or from −8 down.
Experiment [4] deals with Dihydroorotate dehydrogenase (quinone), mitochondrial (Plasmodium falciparum (isolate 3D7)) (UniProt Q08210). The experiment in a line: PfDHODH enzyme inhibitors, primary screen, biochemical, C-terminal His tag, absorbance 600 nm (AID 1175).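 Further: recombinant parasite enzyme with a five histidine tag at its C terminus; test concentration not given here.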 The note with it: DCIP absorbance 600 nm, higher = more signal, called active from +8 up or from −8 down.
Experiment [5] in a line: P. aeruginosa biofilm formation inhibitors, primary screen, strain PAO1, LB-PBS medium, absorbance 600 nm (AID 1176). Further: test concentration not given here. The note with it: P. aeruginosa PAO1 growth/biofilm, A600, 12 h; higher = more signal.
Experiment [6] is described as follows: S. cerevisiae RM11-1a growth modifiers, primary screen, strain RM11-1a, OD600, basal, 24 h (AID 1177).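 Further: cultures grown under basal conditions with no added stressor; test concentration not given here.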 To be noted: OD600, 24 h, higher = more signal, called active from +8 up or from −8 down.
The nature of experiment [7]: E. coli acrAB mutant growth effects, primary screen, E. coli filamentation inducers, strain DRC39, OD650, 24 h (AID 1178).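 Further: growth measured as culture turbidity by optical density at 650 nm; test concentration not given here.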 To be noted: higher = more signal, called active from +8 up or from −8 down.
A short description of experiment [8]: E. coli acrAB mutant growth effects, primary screen, E. coli filamentation inducers, strain DRC39, OD650, 48 h (AID 1179).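 Further: screen aims at cell division blockers that make cells filament.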 To be noted: E. coli DRC39 delta-acrAB growth, higher = more signal, called active from +8 up or from −8 down.
Experiment [9] is described as follows: RPMI8226 myeloma cell viability, profiling panel, resazurin fluorescence, basal, 24 h, PK04 Diversity Set (AID 1180).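 Further: RPMI8826 multiple myeloma cell line at 5000 cells per well; test concentration not given here.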 The note with it: higher = more signal.
Experiment [10] deals with E3 ubiquitin-protein ligase XIAP (Homo sapiens) (UniProt P98170). The experiment in a line: XIAP binders, primary screen, biophysical, small-molecule microarray, fluorescence 635 nm (AID 1181).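 Further: score merges 667 nm emission and signal to noise over triplicate slides.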 The note with it: small-molecule microarray binding, higher = more signal.

Activity calls are given as the source filed them. Unless noted, how the calls were made is not given here.

E3 ubiquitin-protein ligase XIAP (Homo sapiens), sequence (P98170 whole entry, looked up): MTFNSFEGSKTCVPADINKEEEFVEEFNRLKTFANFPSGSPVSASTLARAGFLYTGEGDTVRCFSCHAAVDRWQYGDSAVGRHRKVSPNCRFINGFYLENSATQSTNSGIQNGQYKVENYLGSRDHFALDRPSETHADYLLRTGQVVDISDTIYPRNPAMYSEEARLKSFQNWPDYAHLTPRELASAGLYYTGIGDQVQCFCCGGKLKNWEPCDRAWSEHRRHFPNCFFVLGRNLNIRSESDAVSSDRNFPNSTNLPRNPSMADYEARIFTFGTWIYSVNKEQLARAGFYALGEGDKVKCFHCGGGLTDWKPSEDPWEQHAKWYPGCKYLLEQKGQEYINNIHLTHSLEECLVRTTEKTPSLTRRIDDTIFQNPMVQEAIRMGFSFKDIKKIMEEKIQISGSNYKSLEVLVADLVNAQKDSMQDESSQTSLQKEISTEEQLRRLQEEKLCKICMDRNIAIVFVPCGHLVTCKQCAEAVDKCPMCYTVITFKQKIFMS
Dihydroorotate dehydrogenase (quinone), mitochondrial (Plasmodium falciparum (isolate 3D7)), sequence (Q08210 whole entry, looked up): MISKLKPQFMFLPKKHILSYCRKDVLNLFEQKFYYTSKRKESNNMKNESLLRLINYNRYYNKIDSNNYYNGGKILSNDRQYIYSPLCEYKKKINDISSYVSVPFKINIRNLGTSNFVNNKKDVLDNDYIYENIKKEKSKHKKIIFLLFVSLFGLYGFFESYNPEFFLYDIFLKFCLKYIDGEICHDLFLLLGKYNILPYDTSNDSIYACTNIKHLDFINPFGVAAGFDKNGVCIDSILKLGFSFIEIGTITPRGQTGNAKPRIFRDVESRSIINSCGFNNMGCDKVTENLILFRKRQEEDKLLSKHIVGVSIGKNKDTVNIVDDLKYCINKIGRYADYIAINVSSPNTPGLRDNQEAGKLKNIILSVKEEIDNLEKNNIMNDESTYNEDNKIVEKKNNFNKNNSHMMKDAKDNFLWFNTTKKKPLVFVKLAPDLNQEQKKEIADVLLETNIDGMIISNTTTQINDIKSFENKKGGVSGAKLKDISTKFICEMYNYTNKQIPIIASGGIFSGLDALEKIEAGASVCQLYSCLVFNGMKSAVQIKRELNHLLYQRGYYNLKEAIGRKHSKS

For `CC(C)(C)N1C(=O)[C@H]2[C@H]3[C@H](O)[C@H](O)CC(=NO[C@@H]4O[C@H](CO)[C@@H](O)[C@H](O)[C@H]4O)[C@H]3CC[C@H]2C1=O`, the z-score in experiment [1] was -0.849; in [2], -1.3 (inactive); in experiment [3], -0.623 (inactive); in experiment [5], 1.15 (inactive); in experiment [6], 0.339 (inactive); in experiment [7] it was -0.341 (inactive). For the same molecule, the z-score is -1.45 (inactive) in experiment [8] and -0.817 in [9]. The composite z-score was -0.982 (inactive) in experiment [4] and -0.142 in [10].

On to `C#CCCCON=C1C[C@@H](O)[C@@H](O)[C@@H]2[C@@H]3C(=O)N(CCC(=O)OCC)C(=O)[C@@H]3CC[C@H]12`, for which the z-score in [1] is -1.1; in [2] it was -4.65 (inactive); in experiment [3] it was -0.307 (inactive); in [5], -0.191 (inactive); in experiment [6], -1.71 (inactive); in experiment [7], 0.0851 (inactive). Also, the values for the z-score in [8] and in [9] were 0.1 (inactive) and -0.192, respectively. In addition, the composite z-score was -0.937 (inactive) in [4] and -0.232 in experiment [10].

On to `CCOC(=O)[C@H](Cc1ccccc1)NC(=O)OC1CC(CCC2CC(CC)=NO2)OC2(CCCC(COC(=O)NCCC(C)C)O2)C1` (stereo not given in full), for which the z-score in experiment [1] is 0.239; in experiment [2], 0.633 (inactive); in experiment [3], 0.264 (inactive); in [5], 0.226 (inactive); in experiment [6] it was 0.136 (inactive); in experiment [7] it was 0.347 (inactive). In addition, the z-score is 0.205 (inactive) in [8] and 0.65 in experiment [9]. In addition, the composite z-score was -0.133 (inactive) in experiment [4] and -0.22 in experiment [10].

Regarding `CC[C@@H](c1ccccc1)n1c(=O)n2n(c1=O)[C@H]1[C@H](O)[C@@H]3O[C@@H]3C(=O)[C@H]1CC2`, the z-score is -0.797 in [1]; -1.57 (inactive) in [2]; -2.15 (inactive) in experiment [3]; -0.626 (inactive) in experiment [5]; -0.552 (inactive) in experiment [6]; 0.285 (inactive) in [7]. Also, the values for the z-score in [8] and in experiment [9] were 0.216 (inactive) and -2.04, respectively. Further, the values for the composite z-score in experiment [4] and in [10] were 0.807 (inactive) and 0.0641, respectively.

For `CC(C)=CCCC(C)=CCON=C1C[C@@H](O)[C@@H](O)[C@@H]2[C@@H]3C(=O)N(C[C@@H]4CCCO4)C(=O)[C@@H]3CC[C@H]12`, the z-score in experiment [1] was 0.164; in experiment [2], -1.72 (inactive); in [3], -0.58 (inactive); in experiment [5], 0.295 (inactive); in experiment [6], 1.8 (inactive); in experiment [7], -0.169 (inactive). In addition, the values for the z-score in [8] and in [9] were -0.543 (inactive) and -0.251, respectively. In addition, the results for the composite z-score in experiment [4] and in [10] were 0.0911 (inactive) and -0.217, respectively.

For the molecule `COC(=O)CC=C[C@@H](C)[C@@H](C=NOC(C)CN1CCCc2nc(C)c(C)cc21)OC` (stereo not given in full), the z-score is -0.412 in experiment [1]; 0.0692 (inactive) in [2]; 0.141 (inactive) in experiment [3]; -0.537 (inactive) in experiment [5]; -0.151 (inactive) in experiment [6]; -0.222 (inactive) in [7]. In addition, the z-score is -0.0403 (inactive) in [8] and -1.26 in [9]. Further, the composite z-score is -0.781 (inactive) in [4] and 0.137 in experiment [10].

Turning to `CCOC(=O)[C@H](CC(C)C)NC(=O)CCC1CC(OC(=O)NCCc2ccc(F)cc2)CC2(CCCC(COC(=O)NCC(c3ccccc3)c3ccccc3)O2)O1` (stereo not given in full), the z-score in experiment [1] was 0.184; in [2], -0.227 (inactive); in experiment [3], -0.345 (inactive); in experiment [5] it was 0.013 (inactive); in experiment [6], 0.126 (inactive); in [7], 0.113 (inactive). In addition, the z-score is -1.1 (inactive) in [8] and 0.465 in experiment [9]. For the same molecule, the composite z-score in [4] was 0.0649 (inactive); in experiment [10], -0.0994.

Consider `CO[C@@H]1C=CCC(=O)N[C@@H](C)C(=O)OC[C@@H](OC)[C@H](C)CCCC(=O)OC[C@H]1C`, for which the z-score is 0.287 in experiment [1]; -0.445 (inactive) in experiment [2]; 0.719 (inactive) in experiment [3]; -0.479 (inactive) in experiment [5]; -0.935 (inactive) in [6]; 0.853 (inactive) in experiment [7]. The z-score in experiment [8] was 0.174 (inactive); in [9], 1.58. In addition, the figures for the composite z-score in experiment [4] and in experiment [10] were -1.38 (inactive) and -0.269, respectively.

Consider `CC(C)(C)N1C(=O)[C@H]2[C@H]3[C@H](O)C=CC(=O)[C@@H]3CC[C@H]2C1=O`, for which the z-score in experiment [1] is 0.136; in experiment [2], 1.48 (inactive); in experiment [3], 0.469 (inactive); in [5] it was -0.118 (inactive); in experiment [6], 0.846 (inactive); in experiment [7], -0.278 (inactive). For the same molecule, the z-score in [8] is -0.231 (inactive); in experiment [9] it was 0.467. The composite z-score in experiment [4] was 0.237 (inactive); in [10], -0.102.

For the molecule `COC(=O)CC=C[C@@H](C)[C@@H](C=NOC[C@@H](O)[C@H]1O[C@@H]2OC(C)(C)O[C@@H]2[C@H]1O)NS(=O)(=O)c1ccc(C)cc1`, the z-score in experiment [1] is -0.687; in experiment [2], 0.185 (inactive); in experiment [3] it was -0.502 (inactive); in experiment [5], 0.453 (inactive); in [6], 0.0095 (inactive); in experiment [7], -0.336 (inactive). Further, the values for the z-score in experiment [8] and in experiment [9] were 0.447 (inactive) and -0.609, respectively. The composite z-score in experiment [4] was -0.241 (inactive); in [10], -0.0445.

Consider `COc1cccc([C@H]2Oc3ccc(OC)cc3C(=NOC[C@@H](C)[C@H](OCc3ccccc3)C(C)C)[C@@H]2O)c1`, for which the z-score was -0.214 in experiment [1]; 0.635 (inactive) in [2]; -0.0524 (inactive) in experiment [3]; 0.347 (inactive) in [5]; 0.846 (inactive) in experiment [6]; 0.221 (inactive) in [7]. The figures for the z-score in [8] and in experiment [9] were -1.18 (inactive) and 0.0541, respectively. Also, the composite z-score in [4] was -0.212 (inactive); in [10], 0.0015.

With `O=C1C[C@@H](O)[C@@H](O)[C@@H]2[C@@H]3C(=O)N(C[C@@H]4CCCO4)C(=O)[C@@H]3CC[C@@H]12`, the z-score in [1] is -0.429; in experiment [2], 0.0532 (inactive); in experiment [3], -0.272 (inactive); in [5], 0.565 (inactive); in experiment [6], -0.129 (inactive); in [7], 0.469 (inactive). In addition, the z-score was 0.582 (inactive) in experiment [8] and -0.12 in [9]. Also, the values for the composite z-score in [4] and in [10] were 0.204 (inactive) and -0.0989, respectively.

The values above are taken from PubChem BioAssay.
